Assay results published in PubChem BioAssay (NCATS).
Results filed as inconclusive are left out. Active and inactive are the calls of the source. The call rests on the fitted dose curve; in most records, active means well fitted curve in the direction sought with a large enough effect; inconclusive means small, poorly fitted or top-dose-only effect, or another doubt; inactive means no such curve, though single readings can be large; an effect the other way counts as inactive or inconclusive.

Legend:
[1] = Quantitative High-Throughput drug screen in 47 multiple myeloma cell lines against the NCATS MIPE library collection: KMM1_JCRB cell viability assay (AID 1918960); further: nearly all actives have a fitted effect of over 30% in size
In short: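 ATP readout (CellTiter-Glo), 48 h drug incubation, 37 °C/5% CO2, 500 cells per well; normalisation to DMSO (100%) and media-only (0%) controls.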

[2] = Quantitative High-Throughput drug screen in 47 multiple myeloma cell lines against the NCATS MIPE library collection: JIM3_ECACC cell viability assay (AID 1918963; further: nearly all actives have a fitted effect of over 35% in size)
In short: (§1)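 Viability readout: CellTiter-Glo luminescence following 5 min room-temperature incubation with reagent. Prior exposure: 48 h, 37C, humidified 5% CO2, 500 cells per well.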

[3] = Quantitative High-Throughput drug screen in 47 multiple myeloma cell lines against the NCATS MIPE library collection: INA6_PLB cell viability assay (AID 1918965; further: nearly all actives have a fitted effect of over 55% in size)
In short: (§2)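 Approved and investigational drugs from MIPE 4.0 were added by pin tool to 500 cells per well. After 48 hours at 37C, ATP-based CellTiter-Glo luminescence indicated remaining viability.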

[4] = Quantitative High-Throughput drug screen in 47 multiple myeloma cell lines against the NCATS MIPE library collection: JJN3_DSMZ cell viability assay (AID 1918966; further: nearly all actives have a fitted effect of over 50% in size)
In short: (§3)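 Myeloma cells (500 per well) were exposed to MIPE 4.0 compounds by pin transfer and incubated 48 hours at 37C, 5% CO2. Viability was read as ATP by CellTiter-Glo luminescence, normalised to DMSO (100%) and media-only (0%) wells.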

[5] = Quantitative High-Throughput drug screen in 47 multiple myeloma cell lines against the NCATS MIPE library collection: Karpas25_ECACC cell viability assay (AID 1918968; further: nearly all actives have a fitted effect of over 35% in size)
In short: as §3

[6] = Quantitative High-Throughput drug screen in 47 multiple myeloma cell lines against the NCATS MIPE library collection: KMS27_JCRB cell viability assay (AID 1918970); conditions: KMS27 myeloma cells, CellTiter-Glo ATP viability, 48 h; viability (% of DMSO): at 45.8 µM (top of the series); further: nearly all actives have a fitted effect of over 30% in size
In short: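 Luminescent ATP read-out (CellTiter-Glo, 5 min at room temperature) after 48 h compound exposure of 500 KMS27_JCRB cells per well; DMSO wells define full viability and media-only wells zero.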

[7] = Quantitative High-Throughput drug screen in 47 multiple myeloma cell lines against the NCATS MIPE library collection: JIM1_ECACC cell viability assay (AID 1918964)
In short: as §3

[8] = Quantitative High-Throughput drug screen in 47 multiple myeloma cell lines against the NCATS MIPE library collection: H1112_PLB cell viability assay (AID 1918967; further: nearly all actives have a fitted effect of over 30% in size)
In short: as §3

[9] = Quantitative High-Throughput drug screen in 47 multiple myeloma cell lines against the NCATS MIPE library collection: Karpas417_ECACC cell viability assay (AID 1918961); conditions: Karpas417 myeloma viability, CellTiter-Glo ATP luminescence, 48 h; viability (% of DMSO): at 45.8 µM (top of the series)
In short: as §2

[10] = Quantitative High-Throughput drug screen in 47 multiple myeloma cell lines against the NCATS MIPE library collection: KHM11_PLB cell viability assay (AID 1918962); further: nearly all actives have a fitted effect of over 35% in size
In short: as §1
Potency means the concentration at half of the fitted maximal effect.

Structure (SMILES): COc1ccc2c(c1)c(C1=C(c3c[nH]c4ccccc34)C(=O)NC1=O)cn2CCCN(C)C
- Potency [1]: 23.5 µM (active)
- Potency [2]: 13.2 µM (active)
- Potency [3]: 0.526 µM (active)
- Potency [4]: 20.9 µM (active)
- Potency [5]: 20.9 µM (active)
- Potency [6]: 18.7 µM (active)

Structure (SMILES): OC1CCC(Nc2ncc3nc(Nc4c(F)cc(F)cc4F)n([C@@H]4CCOC4)c3n2)CC1 (some centres not stated)
- Potency [1]: 11.8 µM (active)
- Potency [7]: 16.6 µM (active)
- Potency [3]: 14.8 µM (active)

Structure (SMILES): CC1(C)OC2CC3C4CC(F)C5=CC(=O)C=CC5(C)C4C(O)CC3(C)[C@]2(C(=O)CO)O1 (some centres not stated)
- Potency [1]: 0.0235 µM (active)
- Potency [2]: inactive
- Potency [3]: inactive
- Potency [4]: inactive
- Potency [8]: inactive
- Potency [5]: 0.0833 µM (active)
- Potency [6]: inactive

Structure (SMILES): CC(C)(O)CC(=O)NCCn1ccc2ncnc(Nc3ccc(Oc4cccc(C(F)(F)F)c4)c(Cl)c3)c21
- Potency [1]: 5.26 µM (active)
- Potency [2]: 23.5 µM (active)
- Potency [3]: 29.6 µM (active)
- Potency [5]: 23.5 µM (active)

Structure (SMILES): CNc1nc(Nc2ccc(C(=O)N3CCOCC3)cc2OC)ncc1Cl
- Potency [1]: inactive
- Potency [2]: 20.9 µM (active)
- Potency [8]: inactive
- Potency [5]: inactive

Structure (SMILES): CO[C@H]1C=CO[C@@]2(C)Oc3c(C)c(O)c4c(O)c(c(C=NN5CCN(C)CC5)c(O)c4c3C2=O)NC(=O)C(C)=CC=C[C@H](C)[C@H](O)[C@@H](C)[C@@H](O)[C@@H](C)[C@H](OC(C)=O)[C@H]1C
- Potency [1]: inactive
- Potency [4]: 1.19 µM (active)
- Potency [8]: inactive
- Potency [6]: inactive

Structure (SMILES): Cc1ccc2c(=O)c3cccc(CC(=O)O)c3oc2c1C
- Potency [1]: inactive
- Potency [3]: 23.5 µM (active)
- Potency [8]: 26.4 µM (active)

Structure (SMILES): Oc1ccc(C=Cc2cc(O)cc(O)c2)cc1
- Potency [1]: inactive
- Potency [7]: inactive
- Potency [3]: 16.6 µM (active)
- Potency [5]: 18.7 µM (active)
- Potency [6]: inactive

Structure (SMILES): CC(C)c1onc(-c2c(Cl)cccc2Cl)c1COc1ccc(C=Cc2cccc(C(=O)O)c2)c(Cl)c1
- Potency [1]: inactive
- Potency [7]: inactive
- Potency [3]: inactive
- Potency [8]: inactive
- Potency [6]: inactive

Structure (SMILES): CCOC(=O)N1c2ccc(C(F)(F)F)cc2[C@@H](N(Cc2cc(C(F)(F)F)cc(C(F)(F)F)c2)C(=O)OC)C[C@H]1CC
- Potency [1]: inactive
- Potency [7]: inactive
- Potency [4]: 5.9 µM (active)
- Potency [8]: inactive
- Potency [6]: inactive

Structure (SMILES): N#Cc1ccc(Oc2ccc3c(c2)COB3O)cc1
- Potency [1]: 16.6 µM (active)
- Potency [3]: 20.9 µM (active)
- Potency [6]: 23.5 µM (active)

Structure (SMILES): O=C1CN2Cc3c(ccc(Cl)c3Cl)N=C2N1
- Potency [1]: inactive
- Potency [7]: inactive
- Potency [8]: 29.6 µM (active)
- Potency [5]: 26.4 µM (active)
- Potency [6]: 0.296 µM (active)

Structure (SMILES): Fc1ccc(C(c2ccc(F)cc2)N2CCN(CC=Cc3ccccc3)CC2)cc1
- Potency [1]: inactive
- Potency [7]: inactive
- Potency [8]: inactive
- Potency [5]: inactive

Structure (SMILES): Cc1csc(-c2nnc(Nc3ccc(Oc4ncccc4-c4ccnc(N)n4)cc3)c3ccccc23)c1
- Potency [1]: 14.8 µM (active)
- Potency [4]: 18.7 µM (active)

Structure (SMILES): CC(C)CN(C[C@H](O)[C@H](Cc1ccccc1)NC(=O)O[C@H]1CCOC1)S(=O)(=O)c1ccc(N)cc1
- Potency [1]: inactive
- Potency [4]: 1.87 µM (active)
- Potency [8]: 18.7 µM (active)
- Potency [6]: inactive

Structure (SMILES): CN1CCC[C@H]1CCO[C@](C)(c1ccccc1)c1ccc(Cl)cc1
- Potency [1]: inactive
- Potency [3]: 18.7 µM (active)
- Potency [5]: 13.2 µM (active)

Structure (SMILES): COc1nccc(-c2c(-c3ccc(F)cc3)ncn2C2CCNCC2)n1
- Potency [1]: inactive
- Potency [3]: 10.5 µM (active)
- Potency [8]: 1.66 µM (active)
- Potency [5]: inactive

Structure (SMILES): O=C1NC(=O)C(c2cnc3ccccn23)=C1c1cn2c3c(cccc13)CN(C(=O)N1CCOCC1)CC2
- Potency [1]: 13.2 µM (active)
- Potency [3]: 0.001 µM (active)
- Potency [8]: 1.48 µM (active)
- Potency [5]: 0.001 µM (active)

Structure (SMILES): CO[C@H]1O[C@@H]2O[C@@]3(C)CC[C@@H]4[C@@H](C)CC[C@@H]([C@H]1C)[C@@]24OO3
- Potency [1]: 1.32 µM (active)
- Potency [3]: 0.469 µM (active)
- Potency [4]: 5.9 µM (active)
- Potency [8]: 7.43 µM (active)
- Potency [5]: 1.18 µM (active)

Structure (SMILES): OC(c1cc(C(F)(F)F)nc2c(C(F)(F)F)cccc12)C1CCCCN1 (configuration not stated)
- Potency [1]: 20.9 µM (active)
- Potency [7]: 16.6 µM (active)
- Potency [3]: 23.5 µM (active)
- Potency [8]: 20.9 µM (active)
- Potency [5]: 16.6 µM (active)

Structure (SMILES): O=C(O)Cc1cccc(OCCCN(Cc2cccc(C(F)(F)F)c2Cl)CC(c2ccccc2)c2ccccc2)c1
- Potency [1]: inactive
- Potency [4]: 5.26 µM (active)

Structure (SMILES): O=C(Nc1ncc(SCCN2CCCC2)s1)[C@]1(c2ccc(S(=O)(=O)C3CC3)cc2)C[C@@H]1C1CCCCC1
- Potency [9]: 10.5 µM (active)
- Potency [10]: 16.6 µM (active)
- Potency [2]: 20.9 µM (active)
- Potency [7]: 6.62 µM (active)
- Potency [3]: 16.6 µM (active)
- Potency [4]: 16.6 µM (active)
- Potency [8]: 23.5 µM (active)
- Potency [5]: 18.7 µM (active)
- Potency [6]: 7.43 µM (active)

Structure (SMILES): O=C(Nc1cccc(C(F)(F)F)c1)Nc1cc(S(=O)(=O)NC2CC2)ccc1-c1ccsc1
- Potency [1]: inactive
- Potency [7]: inactive
- Potency [5]: 26.4 µM (active)

Structure (SMILES): COc1cc2nccc(Oc3ccc(NC(=O)Nc4cc(C)on4)c(Cl)c3)c2cc1OC
- Potency [1]: 3.72 µM (active)
- Potency [3]: 23.5 µM (active)
- Potency [4]: 26.4 µM (active)
- Potency [5]: 20.9 µM (active)
- Potency [6]: inactive

Structure (SMILES): Cc1ccc(S(=O)(=O)OCC(=O)Nc2ccc(C(=O)O)c(O)c2)cc1
- Potency [1]: inactive
- Potency [3]: 13.2 µM (active)
- Potency [4]: 16.6 µM (active)
- Potency [8]: 20.9 µM (active)
- Potency [5]: 20.9 µM (active)

Structure (SMILES): CC(C)(OCc1nn(Cc2ccccc2)c2ccccc12)C(=O)O
- Potency [1]: inactive
- Potency [3]: inactive
- Potency [6]: inactive

Structure (SMILES): O=C(C=Cc1ccc(O)cc1)c1ccc(O)cc1O
- Potency [1]: 16.6 µM (active)
- Potency [7]: 4.69 µM (active)
- Potency [3]: 3.32 µM (active)
- Potency [4]: 14.8 µM (active)
- Potency [5]: 23.5 µM (active)
